BoNT F protease = blocks Botulinum neurotoxin F light chain protease | inhibition, % at 10 µM | Multiplex microsphere protease cleavage assay, flow cytometry | actives 0.22% (n = 360,000); in the data active = inhibition above about 35%, passing the limit was not always enough; inconclusive = no clear call, values can overlap the other calls; note: plate controls were buffer without enzyme for full effect and enzyme alone for no effect
3CLpro inhibitor = SARS-CoV 3CLpro protease inhibition; inhibition, % at 6 µM; AID 1706; actives 0.14% (n = 290,000); recombinant SARS-CoV 3CLpro, quenched FRET peptide cleavage; in the data active = inhibition above about 12%
Autofluor counter = compound fluorescence in toxin protease inhibitor counterscreen. AID 624483. compound autofluorescence counterscreen, microsphere flow cytometry; hits give high values. actives 3.1% (n = 360,000). fluorescence intensity (concentration not given with the values); in the data active = fluorescence intensity above about 16000; inconclusive = no clear call, values can overlap the other calls
BoNT-A LC inh2 = inhibitors of Botulinum neurotoxin A light chain protease; multiplex microsphere protease substrate cleavage, flow cytometry; inhibition, % at 10 µM; actives 0.17% (n = 360,000); note: plate controls were buffer without enzyme for full effect and enzyme alone for no effect
Anthrax LF inh2 = blocks Bacillus anthracis lethal factor protease | P15917 | multiplex microsphere protease cleavage assay, LF | inhibition, % at 10 µM | actives 0.12% (n = 360,000) | AID 588501; note: plate controls were buffer without enzyme for full effect and enzyme alone for no effect
Target sequence (P15917 whole entry, looked up): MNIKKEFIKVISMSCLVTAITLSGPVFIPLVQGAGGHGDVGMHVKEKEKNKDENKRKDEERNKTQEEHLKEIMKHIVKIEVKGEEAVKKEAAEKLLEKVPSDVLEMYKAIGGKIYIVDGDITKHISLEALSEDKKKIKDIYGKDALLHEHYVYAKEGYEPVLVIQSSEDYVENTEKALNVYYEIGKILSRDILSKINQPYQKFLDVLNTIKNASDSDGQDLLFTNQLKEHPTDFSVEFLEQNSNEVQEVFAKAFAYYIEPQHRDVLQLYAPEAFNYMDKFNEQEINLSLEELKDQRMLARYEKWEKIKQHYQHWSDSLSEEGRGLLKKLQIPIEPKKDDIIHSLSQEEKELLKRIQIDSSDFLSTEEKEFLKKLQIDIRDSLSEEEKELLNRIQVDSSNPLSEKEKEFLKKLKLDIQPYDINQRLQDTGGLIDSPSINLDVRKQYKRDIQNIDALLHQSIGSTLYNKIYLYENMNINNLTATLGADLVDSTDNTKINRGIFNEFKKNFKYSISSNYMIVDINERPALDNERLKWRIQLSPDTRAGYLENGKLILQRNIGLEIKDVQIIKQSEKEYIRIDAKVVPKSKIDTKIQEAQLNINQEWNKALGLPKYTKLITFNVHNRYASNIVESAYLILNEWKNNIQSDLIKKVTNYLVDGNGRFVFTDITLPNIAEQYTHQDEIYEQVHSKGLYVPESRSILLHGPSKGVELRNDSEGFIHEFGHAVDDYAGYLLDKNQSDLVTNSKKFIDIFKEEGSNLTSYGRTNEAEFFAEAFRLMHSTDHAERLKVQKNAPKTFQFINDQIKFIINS
CCHF vOTU inh = CCHFV vOTU protease inhibition; Pep-AMC fluorescence; inhibition, % at 11.5 µM; AID 651958; actives 0.55% (n = 370,000); in the data active = inhibition above about 30%; note: 0% = vehicle wells with enzyme and 100% = no enzyme wells
* marks the source's active call; other numbers are inactive results; ? = inconclusive; . = no result shown. Only some compounds are listed: those with a hit (about 3.9% of all), similar ones and a draw of the others. Cut-off read from the data, not from the text of the source, unless noted: active = inhibition above about 30%; inconclusive = no clear call, values can overlap the other calls; inactive = below that.

SMILES	BoNT F protease	3CLpro inhibitor	Autofluor counter	BoNT-A LC inh2	Anthrax LF inh2	CCHF vOTU inh
O=C(COC(=O)c1cccnc1Cl)c1ccc(Cl)cc1Cl	5	4	19499*	4	-1	-4
CCN(CC)C(=O)C1CC(c2ccc(OC)cc2)=NO1 (centres undefined)	-1	1	20968*	-1	0	-8
Cc1cc(NC(=S)NC(=O)CC(C)C)ccc1Br	-6	8	25030*	-3	1	1
Cc1nc(N[C@@H](Cc2ccccc2)C(=O)O)c2oc3ccccc3c2n1	0	0	2480	0	0	3
O=C(Nc1ccccc1C(=O)O)c1ccccc1	-10	-6	4105	0	-1	0
COc1ccc(CN2C[C@@]3(O)CC[C@@H](O)[C@@H](OC)[C@@H]3[C@@](C)(O)[C@@H]2CC=C(C)C)cc1	.	.	.	.	.	12
CCn1cnc2cc(NCc3cccc(OC)c3O)ccc21	-20	3	7113	-2	-8	-20
O=C(COc1ccc(Cl)cc1Cl)NNC(=S)Nc1ccc(F)cc1	0	7	16581*	0	-2	.
COc1ccccc1NC(=O)COC(=O)c1ccc2c(c1)OCCO2	1	.	3348	0	4	-3
CCSc1ccccc1C(=O)N1CCCC1	-6	-7	23440*	-2	-1	-1
COc1cc(NC(=O)NC2CCCCN(Cc3ccc(Cl)cc3)C2=O)cc(OC)c1 (centres undefined)	.	.	.	.	.	4
CC1(C(=O)O)CCC(C(=O)Nc2ccc(F)cc2)C1(C)C (centres undefined)	2	-1	3334	2	16	7
Cc1nc(NC(=S)NC(=O)c2cccs2)sc1C(=O)N(C)C	-1	2	22794*	-2	0	-11
NC(=O)CSc1nnc(-c2ccncc2)o1	1	-4	2154	0	0	-8
COc1ccc(C(=O)Nc2cc(C)on2)cc1	2	3	16745*	0	-2	-1
Cc1ccc(OCC(=O)N/N=C2\CCOc3c(C)cccc32)cc1	-1	6	22762*	2	0	5
CCOC(=O)N1CCN(c2cc(=O)n(-c3ccc(OCC)cc3)c(=O)[nH]2)CC1	1	-1	22900*	1	0	-13
CCN(C(=O)c1ccccc1)c1ccc([N+](=O)[O-])cc1	-2	1	8149	0	1	2
Cc1csc(C(=O)O)c1NC(=O)c1ccc(F)cc1	-12	-3	3044	0	4	-11
CSc1nnc([C@@H](N)Cc2ccccc2)o1	-2	-1	15553	1	-8	4
O=C(COc1cccc(C(F)(F)F)c1)NCCCN1CCCC1=O	0	1	16354*	?	3	-3
O=C(Nc1ccc(OCC(F)(F)C(F)F)c(C(F)(F)F)c1)c1ccccc1	-6	12	2463	-1	-4	18
CCCCCc1ccc(CC(=O)O)cc1	-5	2	25330*	?	-6	6
CCN1CCN(C(=O)c2nn(-c3ccccc3)c(=O)c3ccccc23)CC1	2	-1	18559*	2	-2	0
C/C(CC(=O)Nc1cccc2c1CCCC2)=N\NC(=O)c1ccccc1N	-4	7	24027*	?	-3	-8
SMILES	BoNT F protease	3CLpro inhibitor	Autofluor counter	BoNT-A LC inh2	Anthrax LF inh2	CCHF vOTU inh
O=C(NCc1cccs1)C1CCCN(c2nc3ccccc3o2)C1 (centres undefined)	1	1	16144*	1	1	12
Cc1cc(S(=O)(=O)Nc2cc(C)c(O)c(C)c2)c(C)s1	-5	-1	16803*	-3	-6	-13
O=C(Nc1ccccc1)n1ccc2ccc(-c3ccc4cc[nH]c4c3)cc21	.	.	.	.	.	14
CC(=NCCCN1CCOCC1)c1c(O)[nH]c(=O)[nH]c1=O	6	0	20875*	4	-3	7
Cc1nn(Cc2ccc(Cl)c(Cl)c2)c(C)c1NC(=O)c1cc(-c2ccc3c(c2)OCO3)on1	9	-2	19313*	?	-19	-8
O=C(COc1ccc(S(=O)(=O)NC2CCCCC2)cc1)NC1CCCCC1	-14	4	3819	-2	-2	7
Cc1ccc(S(=O)(=O)N2C(=O)CCC2C(=O)N2CCN(C)CC2)cc1 (centres undefined)	3	-4	22032*	1	0	7
COc1ccc(NC(=O)N(C)[C@H]2C[C@H]3c4[nH]c5c(-c6ccccc6)cccc5c4CCN3C(=O)[C@H]2[C@H](C)O)cc1	.	.	.	.	.	-2
COc1cc(/C=N/NC(=O)COc2ccccc2C)ccc1OC(=O)c1cccs1	0	2	22564*	?	-2	-3
Nn1c(SCc2cccc(C(F)(F)F)c2)nnc1-c1ccco1	-2	-2	6915	?	1	24
C=CCNC(=S)Nc1sc2c(c1C(=O)OCC)CC(C(C)C)OC2 (centres undefined)	0	6	22389*	0	0	-2
CCCN1C(=O)c2cccc3c(N4CCCCC4)ccc(c23)C1=O	11	-21	4642	32*	14	-6
COc1ccc(OC)c(NC(=O)C2CCN(Cc3cnn(-c4ccccc4)c3-n3cccc3)CC2)c1	-4	-3	20746*	-2	-4	-8
O=C(CCC1CCCCC1)NNC(=O)c1cnccn1	-9	3	9736	-2	-3	-9
CN(Cc1cc(=O)[nH]c2ccccc12)C(=O)c1ccccc1	4	2	19977*	2	-3	9
CCCNC(=O)C[C@H]1CC[C@H]2[C@@H](COc3ccc(NC(=O)c4cncs4)cc3C(=O)N2C)O1	.	.	.	.	.	4
COc1ccccc1N1CCN(c2cc(=O)n(-c3ccc(Cl)cc3)c(=O)[nH]2)CC1	-1	-2	6067	0	1	1
Cc1cccc(-c2nc(CS(=O)CC(=O)NC3CCCCC3)c(C)o2)c1 (centres undefined)	-1	-1	5183	0	1	7
CCCCc1c(-c2ccccc2OC)ncn1Cc1ccc(C(C)(C)C)cc1	.	.	.	.	.	21
CCn1c(SCC(=O)Nc2cc(C)on2)nnc1-c1ccc(S(=O)(=O)N2CCCC2)cc1	-1	-3	20376*	?	0	-3
O=C1c2cc(CO)cc(O)c2C(=O)c2c(O[C@@H]3OC(CO)[C@@H](O)[C@@H](O)[C@@H]3O)cccc21 (some centres undefined)	-7	.	4061	0	-13	0
CCc1cc(=O)oc2cc(C)c(CN3CCCC3)c(O)c12	-9	-3	17050*	-2	-4	19
Cc1noc(C)c1CN(C(=S)NC1CC2CCC1C2)c1ccccc1 (centres undefined)	42*	3	4701	4	-6	3
O=C(CCc1ccccc1)N[C@H]1[C@@H](OC(=O)c2cccnc2)CCC[C@]12C(=O)N(Cc1ccccc1)c1ccccc12	.	.	.	.	.	8
COC(=O)c1ccccc1NC(=O)COC(=O)c1ccc(C)c(NC(=O)c2ccco2)c1	0	-6	21306*	?	0	14
COc1cccc(-c2nc(CS(=O)CC(=O)NCCc3ccccc3)c(C)o2)c1 (centres undefined)	4	2	4236	0	-1	-12
O=C(COc1ccccc1)NCC1CCCO1 (centres undefined)	-12	-2	6856	-2	0	5
COC(=O)c1ccccc1NC(=O)Nc1cc(C)cc(C)n1	6	-5	21356*	4	-1	-8
CCOc1cc(S(=O)(=O)NCc2ccc(OC)cc2)c(OCC)cc1-n1cnnn1	0	2	23322*	?	-4	-10

High-throughput results from PubChem BioAssay.
